Assay [1] in a line: ATG_PPRE_CIS: Attagene CIS-FACTORIAL HepG2 Assay for human Peroxisome Proliferator-activated Response Element (PPRE) (AID 2282958). The note with it: HepG2 PPRE cis-element reporter, Attagene transcription factor profiling; actives raise or lower the signal. In short, it runs like this: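 After human HepG2 hepatoma cells were transiently transfected with cis-promoter reporter constructs, they were exposed to test chemicals for 24 hours. Reporter RNA was then reverse-transcribed, PCR-amplified, FAM-labeled, HpaI-digested and quantified by capillary electrophoresis.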

Assay [2] is described as follows: ATG_RORE_CIS: Attagene CIS-FACTORIAL HepG2 Assay for human RAR-related Orphan Receptor Element (RORE) (AID 2282959). To be noted: HepG2 Attagene cis-factorial RORE reporter, mRNA; actives raise or lower the signal. In outline: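 Measured here: transcript induction of a cis-regulated reporter in HepG2 cells transiently transfected via FuGene 6. After 24 h, RNA was processed by RT-PCR and fluorescent capillary electrophoresis; DMSO defined baseline activity.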

Assay [3] in a line: ATG_Sox_CIS: Attagene CIS-FACTORIAL HepG2 Assay for human SRY-box transcription factor (SOX) (AID 2282960). To be noted: HepG2 Attagene cis-factorial SOX reporter, mRNA; actives raise or lower the signal. In outline:
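Using transiently transfected HepG2 cells, reporter transcription driven by cis elements was assessed 24 h after dosing. Signal was fluorescence of capillary-separated RT-PCR products, with DMSO defining baseline activity.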

In assay [4] the target is Transcription factor Sp1 (Homo sapiens) (UniProt P08047). The assay can be described thus: ATG_Sp1_CIS: Attagene CIS-FACTORIAL HepG2 Assay for human Specificity Protein 1 (Sp1) (AID 2282961). To be noted: HepG2 Sp1 cis-reporter transcription, actives raise or lower the signal. In outline: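 After transient transfection of HepG2 cells with cis-promoter reporter units and 24 h chemical treatment, reporter transcripts were quantified by RT-PCR and capillary electrophoresis fluorescence. Gain- and loss-of-signal fitted against DMSO.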

The target of assay [5] is Signal transducer and activator of transcription 3 (Homo sapiens) (UniProt P40763). Kind of assay: ATG_STAT3_CIS: Attagene CIS-FACTORIAL HepG2 Assay for human Signal Transducer and Activator of Transcription 3 (STAT3) (AID 2282963). The note with it: HepG2, Attagene cis-factorial STAT3 reporter transcription; actives raise or lower the signal. In outline:
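Transcript-level reporter assay. HepG2 transient MRTU transfection, 24 h exposure, fluorescence detection after RT-PCR and CE; DMSO baseline.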

A short description of assay [6]: ATG_TA_CIS: Attagene CIS-FACTORIAL HepG2 Assay for human TA Basal Promoter (AID 2282964). The note with it: HepG2 Attagene CIS-factorial TA basal promoter reporter; actives raise or lower the signal. In outline:
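Multiplexed mRNA reporter assay, HepG2, 24 h. Reporter cDNA amplified, 6-FAM primer-extended, HpaI-cut, CE-sized; DMSO = negative control and baseline.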

A short description of assay [7]: ATG_TCF_b_cat_CIS: Attagene CIS-FACTORIAL HepG2 Assay for human T-Cell-Factor with beta-catenin (TCF/b-cat) (AID 2282965). To be noted: HepG2 TCF/beta-catenin cis-reporter transcription, actives raise or lower the signal. In short, it runs like this:
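HepG2 cells transiently transfected with multiple cis-promoter-regulated reporter transcription units, so endogenous transcription factor activity is measured. Reporter mRNA read 24 hours after dosing by RT-PCR, fluorescent labelling and capillary electrophoresis; bidirectional fitting against DMSO.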

Assay [8] in a line: ATG_TAL_CIS: Attagene CIS-FACTORIAL HepG2 Assay for human TAL Basal Promoter (AID 2282966).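 Also: background control endpoint measuring basal TAL promoter reporter mRNA not a specific factor.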 The note with it: HepG2 Attagene cis-factorial TAL promoter reporter; actives raise or lower the signal. In outline: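 In this cell-based multiplex, HepG2 liver cells bearing cis-promoter reporter constructs are dosed for 24 hours. Total RNA is reverse-transcribed and amplified, labelled fragments are sized by capillary electrophoresis, and signal changes are fitted bidirectionally versus DMSO.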

Assay [9] is described as follows: ATG_TGFb_CIS: Attagene CIS-FACTORIAL HepG2 Assay for human Transforming Growth Factor (TGF) (AID 2282967). The note with it: HepG2 Attagene CIS TGFb reporter, mRNA transcription; actives raise or lower the signal. In short, it runs like this: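 Transcript-level reporter readout: HepG2 transfectants, 24 h exposure, RNA to cDNA, reporter-specific PCR, fluorescent primer extension, capillary sizing against ROX standards. Gain- or loss-of-signal relative to DMSO.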

A short description of assay [10]: ATG_VDRE_CIS: Attagene CIS-FACTORIAL HepG2 Assay for human Vitamin D Receptor Element (VDRE) (AID 2282968). The note with it: HepG2 VDRE cis-reporter transcription, actives raise or lower the signal. In outline:
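RT-PCR/CE readout of reporter mRNA; HepG2, transient transfection, 24 h dosing; DMSO baseline; bidirectional analysis.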

In assay [11] the target is Nuclear receptor subfamily 1 group I member 3 (Homo sapiens) (UniProt Q14994). Kind of assay: ATG_CAR_TRANS: Attagene TRANS-FACTORIAL HepG2 Assay for human Constitutive Androstane Receptor (CAR) (AID 2282969; active = hit-call score of the fitted dose curve at least 0.9, where 1 is the maximum;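 also: activators raise reporter mRNA above DMSO so AC50 marks induction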). The note with it: HepG2 Attagene TRANS-FACTORIAL CAR reporter. In short, it runs like this:
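HepG2 cells transiently transfected with multiplexed GAL4-UAS reporter units expressing chimeric NR-Gal4 proteins; compound exposure 24 h. Reporter mRNA measured by RT-PCR, 6-FAM labelling, HpaI digestion and capillary electrophoresis; gain-of-signal fitted against DMSO baseline.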

The target in assay [12] is Estrogen receptor (Homo sapiens) (UniProt P03372). The assay can be described thus: ATG_ERa_TRANS: Attagene TRANS-FACTORIAL HepG2 Assay for human Estrogen Receptor alpha (ERa) (AID 2282970; active = hit-call score of the fitted dose curve at least 0.9, where 1 is the maximum). The note with it: HepG2 Attagene TRANS ERa GAL4 reporter, mRNA. In outline:
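After 24 h of compound treatment, RNA from HepG2 cells bearing transfected GAL4-UAS reporter constructs is converted to cDNA, amplified and fluorescently labelled. Capillary electrophoresis resolves the ERa-linked reporter; DMSO serves as negative control.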

In assay [13] the target is X-box-binding protein 1 (Homo sapiens) (UniProt P17861). The assay can be described thus: ATG_Xbp1_CIS: Attagene CIS-FACTORIAL HepG2 Assay for human X-box Binding Protein 1 (XBP1) (AID 2282972). The note with it: HepG2 XBP1 cis-element reporter, Attagene multiplex; actives raise or lower the signal. In short, it runs like this: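 HepG2, transient MRTU transfection (cis-promoter driven), 24 h compound exposure. Total RNA → oligo(dT) RT → PCR → 6-FAM labeling → HpaI cut → CE. Bidirectional fit vs DMSO.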

Assay [14] in a line: ATG_M_19_TRANS: Attagene TRANS-FACTORIAL HepG2 Assay for M19 Transcription Factor (Internal Marker) (AID 2282974; active = hit-call score of the fitted dose curve at least 0.9, where 1 is the maximum). The note with it: HepG2 Attagene TRANS-FACTORIAL M19 internal marker reporter. In outline: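 Gain-of-signal in reporter mRNA, relative to DMSO, was scored from capillary electrophoresis fluorescence. HepG2 cells carried transiently transfected multiple reporter transcription units and were incubated with test chemicals for 24 h.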

A short description of assay [15]: ATG_GAL4_TRANS: Attagene TRANS-FACTORIAL HepG2 Assay for GAL4 (Internal Marker) (AID 2282976; active = hit-call score of the fitted dose curve at least 0.9, where 1 is the maximum). To be noted: HepG2 Attagene TRANS GAL4 internal marker reporter. In outline: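 RT-PCR/capillary electrophoresis readout of reporter mRNA. HepG2, transient MRTU transfection (GAL4-UAS reporters), 24 h compound exposure. Background-control endpoint, positive direction vs DMSO baseline.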

Assay [16] deals with Bile acid receptor (Homo sapiens) (UniProt Q96RI1). The assay can be described thus: ATG_FXR_TRANS: Attagene TRANS-FACTORIAL HepG2 Assay for Farnesoid X Receptor (FXR) (AID 2282979; active = hit-call score of the fitted dose curve at least 0.9, where 1 is the maximum;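 also: hits raise reporter mRNA above DMSO so AC50 marks FXR activation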). To be noted: HepG2 Attagene TRANS FXR-GAL4 reporter transcription. In short, it runs like this: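 Read-out: fluorescent reporter transcripts quantified by capillary electrophoresis after RT-PCR of total RNA. Source cells were HepG2 transiently carrying chimeric NR-GAL4 plus GAL4-UAS reporter units, dosed 24 h. Activity fitted upward relative to DMSO baseline.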

The nature of assay [17]: ATG_SREBP_CIS: Attagene CIS-FACTORIAL HepG2 Assay for human Sterol Regulatory Element Binding (SREBP) (AID 2282962). To be noted: HepG2 Attagene cis-factorial SREBP reporter, mRNA; actives raise or lower the signal. In short, it runs like this:
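Transfected HepG2 (cis-regulated reporter library, endogenous TFs) → compound 24 h → total RNA → oligo(dT) RT → reporter-specific PCR → FAM primer extension, HpaI cut → CE fluorescence. Fit bidirectional vs DMSO.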

For assay [18], the target named is Steroid hormone receptor ERR1 (Homo sapiens) (UniProt P11474). The assay can be described thus: ATG_ERRa_TRANS: Attagene TRANS-FACTORIAL HepG2 Assay for human Estrogen-Related Receptor alpha (ERRa) (AID 2282971; active = hit-call score of the fitted dose curve at least 0.9, where 1 is the maximum). To be noted: HepG2 Attagene TRANS reporter, ERRa transactivation. In short, it runs like this:
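Transfected HepG2, 24 h dosing, ERRa-Gal4 chimera driving GAL4-UAS reporter. Readout: reporter mRNA via RT-PCR plus capillary electrophoresis (fluorescence). Positive direction vs DMSO control.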

Assay [19] deals with Glucocorticoid receptor (Homo sapiens) (UniProt P04150). The assay can be described thus: ATG_GR_TRANS: Attagene TRANS-FACTORIAL HepG2 Assay for human Glucocorticoid Receptor (GR) (AID 2282978; active = hit-call score of the fitted dose curve at least 0.9, where 1 is the maximum;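 also: activators score as hits since higher reporter transcript over DMSO is fitted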). To be noted: HepG2 Attagene TRANS GR reporter, mRNA transcription. In outline:
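HepG2 transient transfection, multiple reporter units, GAL4-UAS under NR-GAL4 chimera control. 24 h treatment. Reporter mRNA by RT-PCR/CE fluorescence, DMSO as negative control.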

Assay [20] concerns the target Estrogen-related receptor gamma (Homo sapiens) (UniProt P62508). The assay can be described thus: ATG_ERRg_TRANS: Attagene TRANS-FACTORIAL HepG2 Assay for human Estrogen-Related Receptor gamma (ERRg) (AID 2282977; active = hit-call score of the fitted dose curve at least 0.9, where 1 is the maximum;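 also: hits increase reporter signal over DMSO so potencies reflect activators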). To be noted: HepG2 Attagene TRANS reporter, ERRg transactivation. In outline: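 HepG2 cells transiently transfected with multiplexed GAL4-UAS reporter units driven by chimeric NR-Gal4 proteins; 24 h exposure. Reporter mRNA quantified by RT-PCR, fluorescent labelling, HpaI digestion and capillary electrophoresis; gain of signal vs DMSO.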

Inconclusive results are not listed. Calls of active or inactive are those of the source. The calls were made as follows, unless noted: active = hit-call score of the fitted dose curve at least 0.9, where 1 is the maximum; inactive = score below 0.9.

Bile acid receptor (Homo sapiens), sequence (Q96RI1 whole entry, looked up, the tested form may be a part): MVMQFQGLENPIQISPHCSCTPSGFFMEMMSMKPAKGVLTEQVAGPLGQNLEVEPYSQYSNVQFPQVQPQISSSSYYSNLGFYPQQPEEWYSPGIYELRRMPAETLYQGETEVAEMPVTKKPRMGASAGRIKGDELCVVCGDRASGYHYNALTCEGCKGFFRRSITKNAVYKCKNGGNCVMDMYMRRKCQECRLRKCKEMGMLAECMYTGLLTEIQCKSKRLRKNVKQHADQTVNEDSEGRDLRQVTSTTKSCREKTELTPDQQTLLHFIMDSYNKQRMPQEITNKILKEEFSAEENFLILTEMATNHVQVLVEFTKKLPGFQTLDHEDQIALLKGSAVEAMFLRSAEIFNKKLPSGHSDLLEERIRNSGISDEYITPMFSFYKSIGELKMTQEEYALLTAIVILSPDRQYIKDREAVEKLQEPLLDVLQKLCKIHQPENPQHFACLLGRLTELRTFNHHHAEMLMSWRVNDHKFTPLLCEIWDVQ
Transcription factor Sp1 (Homo sapiens), sequence (P08047 whole entry, looked up): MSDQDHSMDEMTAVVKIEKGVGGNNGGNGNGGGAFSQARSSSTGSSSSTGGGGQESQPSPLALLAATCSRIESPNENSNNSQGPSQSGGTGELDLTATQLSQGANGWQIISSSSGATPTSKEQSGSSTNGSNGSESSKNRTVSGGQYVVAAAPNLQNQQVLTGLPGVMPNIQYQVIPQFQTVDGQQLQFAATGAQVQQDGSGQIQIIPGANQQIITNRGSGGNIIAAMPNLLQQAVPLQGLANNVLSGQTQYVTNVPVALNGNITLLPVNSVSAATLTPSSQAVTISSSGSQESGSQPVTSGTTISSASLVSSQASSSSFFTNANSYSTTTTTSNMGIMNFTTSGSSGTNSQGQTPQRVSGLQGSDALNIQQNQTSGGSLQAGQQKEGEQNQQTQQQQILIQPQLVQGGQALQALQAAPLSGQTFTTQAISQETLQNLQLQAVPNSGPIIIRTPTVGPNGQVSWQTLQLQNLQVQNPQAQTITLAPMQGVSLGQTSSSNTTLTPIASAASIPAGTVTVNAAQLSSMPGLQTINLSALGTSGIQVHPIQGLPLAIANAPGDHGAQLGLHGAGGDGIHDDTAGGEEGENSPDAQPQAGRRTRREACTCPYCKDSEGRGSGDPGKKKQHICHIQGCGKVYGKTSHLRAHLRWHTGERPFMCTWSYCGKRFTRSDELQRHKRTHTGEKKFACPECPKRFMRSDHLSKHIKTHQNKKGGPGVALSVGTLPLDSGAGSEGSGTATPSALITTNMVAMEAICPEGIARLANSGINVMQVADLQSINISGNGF
X-box-binding protein 1 (Homo sapiens), sequence (P17861 whole entry, looked up): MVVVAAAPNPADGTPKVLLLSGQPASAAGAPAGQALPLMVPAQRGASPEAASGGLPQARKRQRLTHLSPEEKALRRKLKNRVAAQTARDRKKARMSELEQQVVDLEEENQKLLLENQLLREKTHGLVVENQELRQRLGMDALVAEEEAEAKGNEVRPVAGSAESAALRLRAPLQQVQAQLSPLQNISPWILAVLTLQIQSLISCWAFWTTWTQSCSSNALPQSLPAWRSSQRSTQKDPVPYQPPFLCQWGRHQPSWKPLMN
Nuclear receptor subfamily 1 group I member 3 (Homo sapiens), sequence (Q14994 whole entry, looked up, the tested form may be a part): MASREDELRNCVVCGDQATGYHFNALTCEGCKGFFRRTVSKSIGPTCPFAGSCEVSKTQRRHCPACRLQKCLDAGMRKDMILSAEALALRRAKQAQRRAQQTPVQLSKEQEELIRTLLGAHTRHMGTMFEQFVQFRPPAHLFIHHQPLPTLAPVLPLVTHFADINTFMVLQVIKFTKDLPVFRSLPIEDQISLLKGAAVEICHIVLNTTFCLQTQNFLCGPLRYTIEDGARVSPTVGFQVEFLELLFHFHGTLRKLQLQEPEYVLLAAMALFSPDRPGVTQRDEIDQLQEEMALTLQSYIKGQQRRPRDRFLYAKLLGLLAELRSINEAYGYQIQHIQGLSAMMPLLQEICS
Glucocorticoid receptor (Homo sapiens), sequence (P04150 whole entry, looked up, the tested form may be a part): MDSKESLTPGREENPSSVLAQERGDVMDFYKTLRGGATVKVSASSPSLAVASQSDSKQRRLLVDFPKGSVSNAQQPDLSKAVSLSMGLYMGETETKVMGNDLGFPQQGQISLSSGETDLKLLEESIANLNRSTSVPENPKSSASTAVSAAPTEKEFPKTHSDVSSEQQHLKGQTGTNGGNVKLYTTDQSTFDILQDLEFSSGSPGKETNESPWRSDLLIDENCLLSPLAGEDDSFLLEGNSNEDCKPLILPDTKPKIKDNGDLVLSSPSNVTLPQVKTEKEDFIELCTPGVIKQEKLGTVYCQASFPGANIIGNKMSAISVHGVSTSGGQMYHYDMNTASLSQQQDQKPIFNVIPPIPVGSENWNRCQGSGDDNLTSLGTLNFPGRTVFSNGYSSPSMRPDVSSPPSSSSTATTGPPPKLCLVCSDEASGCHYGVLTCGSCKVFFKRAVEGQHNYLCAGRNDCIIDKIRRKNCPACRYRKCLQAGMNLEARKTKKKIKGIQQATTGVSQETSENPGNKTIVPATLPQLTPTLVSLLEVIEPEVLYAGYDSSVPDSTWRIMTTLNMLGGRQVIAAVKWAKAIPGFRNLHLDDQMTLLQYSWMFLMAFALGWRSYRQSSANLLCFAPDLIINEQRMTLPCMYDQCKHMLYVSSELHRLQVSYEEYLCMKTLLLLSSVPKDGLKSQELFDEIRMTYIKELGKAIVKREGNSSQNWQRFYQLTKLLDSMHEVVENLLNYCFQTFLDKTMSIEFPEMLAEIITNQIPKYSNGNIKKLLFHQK
Signal transducer and activator of transcription 3 (Homo sapiens), sequence (P40763 whole entry, looked up): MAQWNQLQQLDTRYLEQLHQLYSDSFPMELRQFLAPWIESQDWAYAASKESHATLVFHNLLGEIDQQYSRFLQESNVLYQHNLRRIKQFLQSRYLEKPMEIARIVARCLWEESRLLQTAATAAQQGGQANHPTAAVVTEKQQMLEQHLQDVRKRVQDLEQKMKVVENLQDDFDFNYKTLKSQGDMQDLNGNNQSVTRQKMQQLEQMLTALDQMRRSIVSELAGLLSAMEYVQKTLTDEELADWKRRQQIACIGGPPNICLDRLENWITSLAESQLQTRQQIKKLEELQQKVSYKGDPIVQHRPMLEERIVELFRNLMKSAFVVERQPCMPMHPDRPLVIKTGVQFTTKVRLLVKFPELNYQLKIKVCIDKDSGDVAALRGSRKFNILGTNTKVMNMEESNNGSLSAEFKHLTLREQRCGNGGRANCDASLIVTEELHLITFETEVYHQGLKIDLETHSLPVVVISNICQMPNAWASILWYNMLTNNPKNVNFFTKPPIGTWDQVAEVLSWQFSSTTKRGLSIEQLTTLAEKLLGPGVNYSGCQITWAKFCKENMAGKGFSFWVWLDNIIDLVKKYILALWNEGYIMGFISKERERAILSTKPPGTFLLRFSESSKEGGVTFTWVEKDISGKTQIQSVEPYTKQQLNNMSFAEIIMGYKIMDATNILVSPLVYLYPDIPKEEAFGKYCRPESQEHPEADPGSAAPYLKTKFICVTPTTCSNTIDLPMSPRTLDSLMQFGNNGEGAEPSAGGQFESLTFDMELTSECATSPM
Estrogen receptor (Homo sapiens), sequence (P03372 whole entry, looked up, the tested form may be a part): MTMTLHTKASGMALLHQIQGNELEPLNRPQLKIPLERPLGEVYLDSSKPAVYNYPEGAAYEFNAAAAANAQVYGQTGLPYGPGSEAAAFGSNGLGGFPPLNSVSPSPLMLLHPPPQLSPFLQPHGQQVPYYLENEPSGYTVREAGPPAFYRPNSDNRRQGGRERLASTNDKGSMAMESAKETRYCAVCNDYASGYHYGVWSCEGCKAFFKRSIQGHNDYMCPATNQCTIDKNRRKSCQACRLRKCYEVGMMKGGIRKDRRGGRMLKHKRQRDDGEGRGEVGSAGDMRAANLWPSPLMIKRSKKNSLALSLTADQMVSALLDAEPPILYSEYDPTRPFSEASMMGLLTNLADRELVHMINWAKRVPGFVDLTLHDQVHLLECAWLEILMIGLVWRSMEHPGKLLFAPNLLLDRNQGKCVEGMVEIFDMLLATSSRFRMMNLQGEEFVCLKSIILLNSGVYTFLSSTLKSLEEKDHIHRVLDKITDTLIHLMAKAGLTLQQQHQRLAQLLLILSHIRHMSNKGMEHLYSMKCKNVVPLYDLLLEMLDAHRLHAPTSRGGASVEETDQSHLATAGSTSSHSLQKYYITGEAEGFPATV
Steroid hormone receptor ERR1 (Homo sapiens), sequence (P11474 whole entry, looked up, the tested form may be a part): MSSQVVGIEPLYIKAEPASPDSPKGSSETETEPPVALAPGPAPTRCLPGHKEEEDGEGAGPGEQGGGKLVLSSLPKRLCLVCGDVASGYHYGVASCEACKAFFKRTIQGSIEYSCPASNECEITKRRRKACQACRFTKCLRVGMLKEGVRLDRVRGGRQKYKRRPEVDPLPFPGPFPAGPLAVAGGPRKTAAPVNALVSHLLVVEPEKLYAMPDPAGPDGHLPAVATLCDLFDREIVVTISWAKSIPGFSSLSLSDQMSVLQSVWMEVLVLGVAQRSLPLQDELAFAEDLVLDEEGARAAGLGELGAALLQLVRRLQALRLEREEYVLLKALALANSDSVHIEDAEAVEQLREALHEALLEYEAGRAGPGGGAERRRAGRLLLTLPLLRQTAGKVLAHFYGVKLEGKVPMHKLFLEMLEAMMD
Estrogen-related receptor gamma (Homo sapiens), sequence (P62508 whole entry, looked up, the tested form may be a part): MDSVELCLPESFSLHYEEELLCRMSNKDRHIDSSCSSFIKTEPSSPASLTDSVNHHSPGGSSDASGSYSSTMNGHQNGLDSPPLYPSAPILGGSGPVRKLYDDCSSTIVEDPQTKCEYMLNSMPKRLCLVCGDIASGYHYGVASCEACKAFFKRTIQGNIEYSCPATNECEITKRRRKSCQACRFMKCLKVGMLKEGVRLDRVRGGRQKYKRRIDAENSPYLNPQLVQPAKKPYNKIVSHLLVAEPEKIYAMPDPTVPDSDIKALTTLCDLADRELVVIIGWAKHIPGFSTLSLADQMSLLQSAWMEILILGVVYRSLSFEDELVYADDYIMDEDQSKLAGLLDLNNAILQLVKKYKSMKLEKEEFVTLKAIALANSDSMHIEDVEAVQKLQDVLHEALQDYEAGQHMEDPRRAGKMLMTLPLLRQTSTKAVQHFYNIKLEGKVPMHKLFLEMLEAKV

In the case of `CSc1ccc(Oc2ccc(S(N)(=O)=O)cc2CN(C)C)cc1C`, the outcome in [1], in [2], in [3], in assay [4], in assay [5] and in assay [6] was inactive. The call in assay [8], in [9], in [11], in [12], in assay [13] and in assay [14] was inactive. Moreover, the call in [15] and in [16] was inactive. Besides, the AC50 was 55 µM (active) in assay [7] and 29.8 µM (active) in assay [10].
In the case of `CCC(C)N(C)C(=O)c1cc2ccccc2c(-c2ccccc2Cl)n1` (centres undefined), the half-maximal activity concentration (AC50) is 106 µM (active) in [1]; 46.9 µM (active) in assay [2]; 44.3 µM (active) in [6]; 41.7 µM (active) in [7]; 1.54 µM (active) in [10]. Besides, the molecule was classed as inactive in assay [3], in assay [4], in assay [5], in assay [8], in assay [9] and in assay [12]. Also, in assay [14], the molecule was classed as inactive.
As to `CC(=O)CC(c1ccccc1)c1c(O)c2ccccc2oc1=O` (centres undefined), the molecule was called inactive in assay [2], in [3], in [4], in assay [5], in assay [6] and in assay [7]. For the same molecule, the molecule was called inactive in [8], in assay [9], in [10], in assay [13], in assay [14] and in assay [15].
`CC(C)(O)c1ccc(CNC(=O)c2cccnc2Oc2ccc(F)cc2)cc1`: the molecule was called inactive in [2], in assay [3], in assay [4], in [5], in assay [6] and in assay [7]. The result in assay [8], in assay [9], in assay [11], in [18], in assay [13] and in assay [14] was inactive. Further, the molecule was classed as inactive in assay [15] and in assay [19]. Further, the AC50 in assay [17] was 44.6 µM (active).
For `C#CC(O)C(CC)CCCC` (centres undefined), the result in assay [2], in [3], in [5], in [6], in assay [8] and in [9] was inactive. The molecule was classed as inactive in [11], in assay [13], in assay [14] and in assay [19]. For the same molecule, the AC50 in [4] was 154 µM (active); in assay [7], 67.9 µM (active).
With `CN(C)C(=O)NC1(c2ccccc2)CCN(CC[C@@]2(c3ccc(F)c(F)c3)CN(C(=O)c3ccccc3)CCO2)CC1`, the molecule was called inactive in [1], in assay [3], in assay [4], in assay [5], in [6] and in [8]. Also, the outcome in assay [9], in assay [13], in [14], in assay [19] and in assay [16] was inactive. The AC50 was 100 µM (active) in [7] and 4.16 µM (active) in [10].
Regarding `CC(=O)S[C@H](C(=O)N[C@H]1Cc2ccccc2[C@H]2CCC[C@@H](C(=O)O)N2C1=O)C(C)C`, the molecule was called inactive in assay [2], in assay [3], in assay [4], in [17], in [5] and in assay [6]. In addition, the result in assay [7], in assay [8], in [9], in [10], in assay [11] and in assay [18] was inactive. The molecule was classed as inactive in assay [13], in [14], in assay [20], in assay [19] and in assay [16].
With `Nc1nc(=S)c2[nH]cnc2[nH]1`, the result in [2], in assay [3], in [4], in assay [17], in assay [5] and in assay [6] was inactive. Moreover, the result in assay [7], in assay [8], in assay [9], in [11], in assay [12] and in assay [13] was inactive.

(Values after PubChem BioAssay (EPA / NIEHS).)
